Source: PubChem BioAssay
In the library only some 4.1% were active in any assay of this set; here they are far more common.
DAX1 inh-1: inhibitors of human orphan nuclear receptor DAX1 (NR0B1) | 340,000 tested, 0.99% active | HEK293 Gal4-DAX1 luciferase reporter, luminescence | P51843 | inhibition, % at 6.75 µM | AID 504766;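 active = inhibition above the mean over all tested compounds plus 3 SD, cut at about 4.2% in these data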;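 note: 0% = DAX1-transfected cells with DMSO and 100% = empty-vector control cells with DMSO; inhibition shows as a rise in luminescence from relieved DAX1 repression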
Target sequence (P51843 207-470 limits assumed): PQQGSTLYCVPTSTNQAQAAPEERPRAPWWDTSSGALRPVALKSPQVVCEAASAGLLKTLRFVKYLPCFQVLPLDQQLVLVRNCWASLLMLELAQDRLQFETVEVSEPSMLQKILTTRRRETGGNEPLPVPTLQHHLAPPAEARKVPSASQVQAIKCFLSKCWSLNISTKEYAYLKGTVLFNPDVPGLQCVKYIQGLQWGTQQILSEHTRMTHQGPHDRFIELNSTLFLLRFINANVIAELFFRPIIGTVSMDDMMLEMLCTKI
DAX1 inh-2: DAX1 (NR0B1) inhibition, primary screen; inhibition, % at 6.8 µM; HEK293T StAR-luciferase reporter, SF-1/DAX-1 repression relief; AID 652010; 370,000 tested, 1.1% active;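 active = inhibition above the mean over all tested compounds plus 3 SD, cut at about 3.6% in these data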;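 note: 0% = DAX-1 cells with DMSO and 100% = cells lacking DAX-1 with DMSO; higher inhibition means more luminescence from relief of DAX-1 repression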
hcDAF-12 act: activators of H. contortus DAF-12 nuclear receptor; HEK293 hcDAF-12 lit1-tk-luc reporter, luminescence; 0% DMSO, 100% Δ7-dafachronic acid; activation, % at 6.8 µM; 370,000 tested, 1.4% active; AID 652067;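 active = activation above the mean of all tested compounds plus 3 SD, cut at about 5.5% in these data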;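 note: 100% = response to 3 µM Δ7-dafachronic acid high control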
ssDAF-12 act: activators of S. stercoralis DAF-12 nuclear receptor. activation, % at 6.8 µM. HEK293 ssDAF-12/GRIP1 lit1-tk-luc reporter, luminescence; % of 3 µM dafachronic acid response. 370,000 tested, 1% active;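 active = activation above the mean over all tested compounds plus 3 SD, cut at about 0.9% in these data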;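 note: 0% = DMSO-only wells and 100% = 3 µM delta7-dafachronic acid wells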
hgDAF12 agonist: activates the H. glycines DAF-12 receptor ligand-binding domain. 370,000 tested, 1.8% active. AID 687014. activation, % at 6.8 µM. HEK293 GAL4-hgDAF12 UAS-luciferase reporter, agonist luminescence; normalized to butyrate control;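 active = activation above a cutoff set at the mean of all screened compounds plus 3 SD, cut at about 10% in these data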;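 note: 0% = DMSO wells and 100% = sodium butyrate wells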
DAX1 conf: NR0B1 (human) inhibition, confirmation. shares compounds with DAX1 inh-2. HEK293T StAR-promoter luciferase reporter, SF-1/DAX-1 repression. inhibition, % at 6.8 µM. 2,400 tested, 87% active;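 active = inhibition above the average of every tested compound plus 3 SD, cut at about 3.8% in these data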;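 note: 0% = DAX-1 cells with DMSO and 100% = no DAX-1 control cells with DMSO; active compounds raise luminescence by relieving repression of the StAR reporter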
SF1 AF2mut Luc: nonselective inhibitor or artifact in SF-1 mutant DAX1 counter-screen | inhibition, % at 6.8 µM | shares compounds with DAX1 inh-2 | 2,400 tested, 78% active | HEK293 StAR-luciferase, SF-1 AF2 mutant, luminescence;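 active = inhibition above the mean of all tested compounds plus 3 SD, cut at about 3% in these data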;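 note: 0% = DAX-1 transfected cells with DMSO and 100% = cells without DAX-1 with DMSO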
LXRb hcDAF ctr: LXR-beta agonism as hcDAF-12 counter-screen; activation, % at 6.8 µM; HEK293 Gal4-LXR tk-luc reporter, luminescence, 24 h; normalized: DMSO 0%, positive control 100%; shares compounds with hcDAF-12 act; AID 743027; 3,400 tested, under 10 active;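 active = mean percent activation of the reporter above a cutoff set as the average over tested compounds plus their standard deviation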
Target sequence (P55055 whole entry, looked up, the tested form may be a part): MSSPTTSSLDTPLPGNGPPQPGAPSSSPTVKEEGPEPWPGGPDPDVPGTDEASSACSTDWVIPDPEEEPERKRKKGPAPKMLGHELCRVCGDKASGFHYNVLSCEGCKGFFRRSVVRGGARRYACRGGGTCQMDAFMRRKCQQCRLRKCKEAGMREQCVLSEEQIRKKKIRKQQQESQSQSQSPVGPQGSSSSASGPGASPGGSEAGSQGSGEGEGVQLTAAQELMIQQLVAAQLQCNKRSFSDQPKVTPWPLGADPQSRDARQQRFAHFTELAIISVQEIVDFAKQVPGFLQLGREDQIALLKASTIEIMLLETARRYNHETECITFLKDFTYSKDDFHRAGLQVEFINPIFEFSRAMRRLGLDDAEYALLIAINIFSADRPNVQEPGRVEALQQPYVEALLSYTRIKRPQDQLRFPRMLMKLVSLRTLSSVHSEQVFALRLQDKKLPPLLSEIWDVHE
hcDAF12 conf: confirmation of H. contortus DAF-12 agonists. HEK293 hcDAF-12 lit1-tk-luc reporter, luminescence; % of Δ7-dafachronic acid response. shares compounds with hcDAF-12 act. activation, % at 6.8 µM. 3,400 tested, 61% active;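 active = mean activation across triplicate tests above the threshold derived from the earlier primary screen, cut at about 5.5% in these data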;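 note: 0% = DMSO only wells and 100% = 3 µM Δ7-dafachronic acid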
hgDAF12 ag: confirmation of H. glycines DAF-12 agonists; shares compounds with hgDAF12 agonist; HEK293 GAL4-hgDAF12 luciferase reporter, agonist mode; percent of butyrate response; activation, % at 6.8 µM; 3,300 tested, 80% active;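 active = mean activation over triplicate wells above the hit cutoff derived from the earlier primary screen, cut at about 11% in these data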;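 note: 0% = DMSO low control and 100% = 2 mM sodium butyrate high control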
LXRb DAF12 ctr: LXR-beta agonism as DAF-12 counter-screen; shares compounds with hgDAF12 agonist; HEK293 Gal4-LXR luciferase reporter, 24 h; activation, % at 6.8 µM; 3,300 tested, under 10 active; AID 743051;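 active = mean activation of the triplicate above a set limit carried over from the primary screen, none filed active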
Numbers without * were called inactive; nt = not tested or not shown.

SMILES	DAX1 inh-1	DAX1 inh-2	hcDAF-12 act	ssDAF-12 act	hgDAF12 agonist	DAX1 conf	SF1 AF2mut Luc	hgDAF12 ag	LXRb DAF12 ctr	others
CCOC(=O)[C@]12CCCCC/C=C\1N(CCc1ccc(Cl)cc1)C(=O)[C@H]2CC(=O)N1CCOCC1	nt	-1.4	-1.3	-1.9	-1.9	nt	nt	nt	nt
CC(C)CN(CC(C)C)C(=O)c1ccc2c(c1)NC(=O)C(C)(C)O2	nt	0.4	-2.3	-1.3	-1.9	nt	nt	nt	nt
COC(=O)C1=C(C)N(C)C(=NCc2ccccc2)NC1CCc1ccccc1 (stereo not given)	nt	0.1	-1.1	-0.9	1.4	nt	nt	nt	nt
CCOc1ccc(-c2csc(NC(=O)CSCC(=O)O)n2)c2ccccc12	-0.8	-0.6	-1.2	-1.0	-1.6	nt	nt	nt	nt
CSCc1ccc(C(=O)Nc2ccc(C(N)=O)cc2)cc1	2.9	5.3*	4.4	-0.1	13.3*	9.6*	5.0*	13.1*	0.7
CN(C)CCNc1ncnc2c1cnn2-c1ccc(Cl)cc1	2.1	5.5*	7.8*	0.7	18.9*	10.0*	6.6*	13.8*	0.7	LXRb hcDAF ctr=1.0;hcDAF12 conf=4.1
COc1ccc(Cn2c(NC(=O)c3ccccc3)nc(Cc3ccccc3)c2Cc2ccccc2)cc1	nt	-0.6	1.2	-0.7	-0.3	nt	nt	nt	nt
Cc1cc(C)n2nc(-c3ccc(F)cc3)cc2n1	3.3	6.6*	9.5*	2.9*	18.4*	13.2*	8.5*	18.0*	0.6	LXRb hcDAF ctr=0.9;hcDAF12 conf=12.2*
CN(C(=O)CCc1cn(C)c2ccccc12)c1ccc(Oc2cccnc2)cc1	nt	0.1	-1.5	-1.5	1.4	nt	nt	nt	nt
COc1cccc(N/C=C/C(=O)c2ccc(Cl)cc2)c1	1.8	6.1*	7.1*	0.8	19.9*	17.2*	6.6*	22.3*	1.4	LXRb hcDAF ctr=2.2;hcDAF12 conf=8.7*
O=C1[C@@H](C2CC2)[C@@H]2c3ccccc3C=NN2[C@@H]2c3ccccc3C=NN12	nt	-0.7	0.5	-0.6	-1.0	nt	nt	nt	nt
Cc1ccc(SCc2ccc(C(=O)Nc3nccs3)o2)cc1	1.2	1.6	0.2	-0.3	7.2	nt	nt	nt	nt
COc1ccc(CN(C2CCCC2)S(=O)(=O)c2cc(Br)ccc2Br)c(OC)c1	nt	-1.2	-2.2	-1.0	-0.5	nt	nt	nt	nt
COc1ccc2nc(NC(=O)c3ccoc3C)sc2c1	-0.4	5.5*	9.9*	0.8	14.8*	14.2*	4.4*	19.1*	1.3	LXRb hcDAF ctr=1.4;hcDAF12 conf=5.9*
CSc1ccccc1OCc1cc(C(=O)NCc2ccc(C)s2)no1	0.2	0.1	1.3	-1.1	1.5	nt	nt	nt	nt
N#C/C(=N\Nc1ccccc1[N+](=O)[O-])C(=N)N1CCCCC1	7.4*	8.0*	7.9*	1.0*	13.6*	14.2*	8.1*	17.7*	0.7	LXRb hcDAF ctr=1.5;hcDAF12 conf=8.6*
COCCCn1cnn2c(=O)c3ccccc3nc2c1=O	nt	0.7	2.1	0.3	4.3	nt	nt	nt	nt
O=[N+]([O-])c1ccc(COc2ccc(CN3CCCC3)cc2)cc1	0.4	4.8*	1.9	0.4	14.7*	6.9*	5.6*	12.8*	0.5
COc1ccc(N2C(=O)c3ccccc3NC2(C)C)cc1	0.3	7.6*	3.4	-0.5	28.5*	2.9	1.2	9.0	0.2
COc1cccc(CN(C)C(=O)[C@H]2O[C@@H](n3cnc4c(=O)[nH]c(N)nc43)[C@H](O)[C@@H]2O)c1	nt	-1.0	-0.3	-1.0	0.5	nt	nt	nt	nt
Cn1cccc1C(=O)OCC(=O)c1c[nH]c2ccccc12	4.0	4.7*	10.6*	0.4	13.8*	16.0*	8.1*	13.8*	0.8	LXRb hcDAF ctr=1.4;hcDAF12 conf=6.3*
Cc1cccc(-n2ncc3c(NC(C)C)ncnc32)c1	0.8	6.6*	1.3	0.4	16.7*	11.4*	8.2*	17.9*	1.1
CCc1ccc(Nc2ncc3c(n2)CC(c2ccc(OC)cc2)CC3=O)cc1 (stereo not given)	-0.3	-1.1	1.1	-0.5	-1.2	nt	nt	nt	nt
O=C(O)c1cccc(N/N=C/c2ccc(-c3ccccc3)cc2)c1	-2.7	4.7*	4.1	0.5	16.0*	22.2*	10.3*	27.5*	1.2
CN(C)c1ccc2c(=O)c3ccccc3oc2n1	nt	7.8*	7.9*	0.3	13.5*	13.3*	5.9*	22.3*	0.9	LXRb hcDAF ctr=1.5;hcDAF12 conf=8.4*
SMILES	DAX1 inh-1	DAX1 inh-2	hcDAF-12 act	ssDAF-12 act	hgDAF12 agonist	DAX1 conf	SF1 AF2mut Luc	hgDAF12 ag	LXRb DAF12 ctr	others
CCC(=O)Nc1cc(-c2cc3ccccc3oc2=O)ccc1OC	2.1	5.0*	0.9	-0.8	13.8*	9.3*	6.0*	15.4*	0.5
COc1ccc(-n2c(SCC(=O)Nc3ccc(Oc4ccccc4)cc3)nnc2-c2cccnc2)cc1	nt	-1.0	-2.4	-2.1	1.8	nt	nt	nt	nt
O=C(Nc1ccc2sccc2c1)c1ccc(Cl)s1	2.1	9.0*	14.9*	1.4*	20.9*	20.0*	10.6*	22.9*	1.5	LXRb hcDAF ctr=2.0;hcDAF12 conf=12.2*
CS(=O)(=O)N[C@@H]1C[C@@H]2O[C@H](CO)CC[C@@H]2O[C@@H]1CCc1ccc(-c2ccccc2F)cc1	nt	-0.4	-1.9	-2.0	1.1	nt	nt	nt	nt
O=C(NCCc1ccc(F)cc1)c1ccc2c(c1)ncn2C1CCCCC1	nt	-0.2	1.7	-0.9	1.1	nt	nt	nt	nt
CCOC(=O)c1ccc(CNC(=O)c2cc(COc3ccccc3SC)on2)o1	2.0	5.4*	3.8	-0.2	14.6*	8.8*	4.5*	17.8*	0.8
O=C(Nc1cccc(Br)c1)c1cc2ccccc2o1	4.3*	5.1*	9.1*	0.1	25.8*	12.0*	7.0*	20.9*	0.9	LXRb hcDAF ctr=1.0;hcDAF12 conf=5.9*
Cc1cccc(C(=O)Nc2ccc(NC(=O)c3cccc(C)c3)cc2)c1	-1.3	-0.9	0.6	-1.9	-0.3	nt	nt	nt	nt
Cc1ccn2c(Cc3ccccc3)c(-c3ccc(Br)cc3)nc2c1	1.6	8.4*	1.3	0.0	16.9*	5.3*	0.8	2.0	0.2
